# ± gives the standard deviation.
# Tests used:
# [1] = test system: MILI (PIWIL2) piRISC loaded with L1MC piRNA (26 nt); experiment: pre-steady-state target cleavage rate (min^-1); guide: L1MC piRNA 5'p-UAACUAAAUACUAUGCAAGCUGUAGG; higher = faster piRNA-guided slicing of the target;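 note: 1 nM active piRISC with 0.1 nM target library at 33 °C single turnover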
# In short: (§1)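 Three pooled Cleave-'n-Seq trials supplied the data, with k3 capped at 0.0001 min^-1. In each, […] transcribed, DNA-blocked target RNA library and 1 nM active affinity-purified piRISC with one synthetic guide reacted in HEPES–potassium acetate buffer at 33 °C for 0–8 or 0–960 min, with or without 500 nM GTSF1 partner protein. Uncleaved targets were sequenced and normalised to depth and to weakly complementary targets. A burst-and-steady-state fit provided the pre-steady-state cleavage rate.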
# [2] = test system: EfPiwi piRISC loaded with L1MC piRNA (26 nt); experiment: pre-steady-state target cleavage rate (min^-1); auxiliary factor: 500 nM Ephydatia muelleri Gtsf1; guide: L1MC piRNA 5'p-UAACUAAAUACUAUGCAAGCUGUAGG; MIWI and MILI are mouse PIWI proteins and EfPiwi is from a freshwater sponge; tags in brackets are library labels; higher = faster piRNA-guided slicing of the target
# In short: as §1
# [3] = auxiliary factor: 500 nM mouse GTSF1
# [4] = auxiliary factor: none (no GTSF1)
sequence,measurement,setting,value
UCCUCCUACAGCUAGCAUACUAUUUAGUUA,pre-steady-state target cleavage rate,[1]; [3],0.0706 ± 0.011
same,pre-steady-state target cleavage rate,[1]; [4],0.0031 ± 0.0022
same,pre-steady-state target cleavage rate,[2],0.00634 ± 0.002
UCCUGGAACAGCAUUGCAUAGUAUUUAGUUA,pre-steady-state target cleavage rate,[1]; [3],0.233 ± 0.024
same,pre-steady-state target cleavage rate,[1]; [4],0.00862 ± 0.0022
same,pre-steady-state target cleavage rate,[2],0.015 ± 0.0044
UCCUGGAUGAGCUUGCAUAGUAUUUAGUGUA,pre-steady-state target cleavage rate,[1]; [3],0.261 ± 0.041
same,pre-steady-state target cleavage rate,[1]; [4],0.00591 ± 0.0031
same,pre-steady-state target cleavage rate,[2],0.00866 ± 0.0031
UCCUGGAACAGCUUGCAGAGUAUUUAGUUA,pre-steady-state target cleavage rate,[1]; [3],0.193 ± 0.019
same,pre-steady-state target cleavage rate,[1]; [4],0.00795 ± 0.0019
same,pre-steady-state target cleavage rate,[2],0.012 ± 0.003
UCCUGCUACAGCUUGCAUAGUAUCUUAGUUA,pre-steady-state target cleavage rate,[1]; [3],0.259 ± 0.027
same,pre-steady-state target cleavage rate,[1]; [4],0.00985 ± 0.0022
same,pre-steady-state target cleavage rate,[2],0.00633 ± 0.0017
UCCUGGAUGAGCUUGCAUAGUAUUUAGUUC [g2:g21:cont:t1C],pre-steady-state target cleavage rate,[1]; [3],0.166 ± 0.014
same,pre-steady-state target cleavage rate,[1]; [4],0.00562 ± 0.0029
same,pre-steady-state target cleavage rate,[2],0.039 ± 0.01
UCCUGGAUGUGCUUGCAUAGUAGUUAGUUA,pre-steady-state target cleavage rate,[1]; [3],0.0647 ± 0.01
same,pre-steady-state target cleavage rate,[1]; [4],0.0055 ± 0.0027
same,pre-steady-state target cleavage rate,[2],0.0116 ± 0.0041
UCCUGGAUGAGCUCUGCAUAGUAUUUAGUUA,pre-steady-state target cleavage rate,[1]; [3],0.171 ± 0.01
same,pre-steady-state target cleavage rate,[1]; [4],0.0111 ± 0.0033
same,pre-steady-state target cleavage rate,[2],0.00721 ± 0.0028
UCCUGCUACAGCAUGCAUUGUAUUUAGUUA,pre-steady-state target cleavage rate,[1]; [3],0.213 ± 0.02
same,pre-steady-state target cleavage rate,[1]; [4],0.00734 ± 0.0026
same,pre-steady-state target cleavage rate,[2],0.0119 ± 0.0032
UCCUGCUACAGCUAUGCAUAGUAUUUAGUUA,pre-steady-state target cleavage rate,[1]; [3],0.257 ± 0.022
same,pre-steady-state target cleavage rate,[1]; [4],0.0069 ± 0.0021
same,pre-steady-state target cleavage rate,[2],0.012 ± 0.0044
UCCUGGAAGACCUUGCAUAGUAUUUAGUUA,pre-steady-state target cleavage rate,[1]; [3],0.212 ± 0.02
same,pre-steady-state target cleavage rate,[1]; [4],0.00774 ± 0.0029
same,pre-steady-state target cleavage rate,[2],0.00668 ± 0.003
UCCUGGAUCAGGUUGCAUAGAAUUUAGUUA,pre-steady-state target cleavage rate,[1]; [3],0.0266 ± 0.0065
same,pre-steady-state target cleavage rate,[1]; [4],0.00431 ± 0.0021
same,pre-steady-state target cleavage rate,[2],0.00305 ± 0.0023
UCCUCCUACAGCUUCCUUAGUAUUUAGUUA,pre-steady-state target cleavage rate,[1]; [3],0.216 ± 0.025
same,pre-steady-state target cleavage rate,[1]; [4],0.00443 ± 0.002
same,pre-steady-state target cleavage rate,[2],0.00472 ± 0.0022
UCCUCCUACAGCUUGCAUUGUAUUUAGUAA,pre-steady-state target cleavage rate,[1]; [3],0.182 ± 0.02
same,pre-steady-state target cleavage rate,[1]; [4],0.00398 ± 0.002
same,pre-steady-state target cleavage rate,[2],0.00648 ± 0.0029
UCCUCCUACAGGUUGCAUACUAUUUAGUUA,pre-steady-state target cleavage rate,[1]; [3],0.0492 ± 0.009
same,pre-steady-state target cleavage rate,[1]; [4],0.00246 ± 0.0023
same,pre-steady-state target cleavage rate,[2],0.00612 ± 0.0018
UCCUCGUACAGCUUGCAUAGUAUUUAGUAA,pre-steady-state target cleavage rate,[1]; [3],0.24 ± 0.014
same,pre-steady-state target cleavage rate,[1]; [4],0.00621 ± 0.0022
same,pre-steady-state target cleavage rate,[2],0.00794 ± 0.0029
UCCUGGUACAGCUUGCAUAGUAUUUAGUUU [g2:g24:cont:t1U],pre-steady-state target cleavage rate,[1]; [3],0.249 ± 0.016
same,pre-steady-state target cleavage rate,[1]; [4],0.0218 ± 0.0053
same,pre-steady-state target cleavage rate,[2],0.117 ± 0.038
UCCUCCUACAGCUUGCUUUGUAUUUAGUUA,pre-steady-state target cleavage rate,[1]; [3],0.18 ± 0.017
same,pre-steady-state target cleavage rate,[1]; [4],0.00401 ± 0.0023
same,pre-steady-state target cleavage rate,[2],0.0093 ± 0.0052
UCCUGGAUGUCCUCGCAUAGUAUUUAGUUA,pre-steady-state target cleavage rate,[1]; [3],0.0711 ± 0.01
same,pre-steady-state target cleavage rate,[1]; [4],0.00777 ± 0.0022
same,pre-steady-state target cleavage rate,[2],0.00388 ± 0.0033
UCCUGGAUCAGCUUGCAUAGUAUUUAGGUA,pre-steady-state target cleavage rate,[1]; [3],0.0936 ± 0.021
same,pre-steady-state target cleavage rate,[1]; [4],0.00336 ± 0.0026
same,pre-steady-state target cleavage rate,[2],0.00436 ± 0.002
UCCUCGUUCAGCUUGCAUAGUAUUUAGUUA,pre-steady-state target cleavage rate,[1]; [3],0.262 ± 0.015
same,pre-steady-state target cleavage rate,[1]; [4],0.00616 ± 0.0018
same,pre-steady-state target cleavage rate,[2],0.104 ± 0.021
UCCUGGUACAGCUUACAUAGUAUUUAGUUA,pre-steady-state target cleavage rate,[1]; [3],0.213 ± 0.02
same,pre-steady-state target cleavage rate,[1]; [4],0.00894 ± 0.0027
same,pre-steady-state target cleavage rate,[2],0.0283 ± 0.0076
UCCUGCUACAGGUUGCAUAGUAUAUAGUUA,pre-steady-state target cleavage rate,[1]; [3],0.305 ± 0.036
same,pre-steady-state target cleavage rate,[1]; [4],0.00597 ± 0.0027
same,pre-steady-state target cleavage rate,[2],0.005 ± 0.0032
UCCUGGAACAGCUUGCAUAGUAUUUACUUA,pre-steady-state target cleavage rate,[1]; [3],0.0894 ± 0.017
same,pre-steady-state target cleavage rate,[1]; [4],0.003 ± 0.0029
same,pre-steady-state target cleavage rate,[2],0.00514 ± 0.0038
UCCUGGAUGUGCUUGCAUAGUAUAAAGUUA,pre-steady-state target cleavage rate,[1]; [3],0.0611 ± 0.011
same,pre-steady-state target cleavage rate,[1]; [4],0.00318 ± 0.0025
same,pre-steady-state target cleavage rate,[2],0.00378 ± 0.0034
UCCUGCCUACAGCUUGCAUAGUAUUUAGUUA,pre-steady-state target cleavage rate,[1]; [3],0.342 ± 0.022
same,pre-steady-state target cleavage rate,[1]; [4],0.0113 ± 0.0037
same,pre-steady-state target cleavage rate,[2],0.0909 ± 0.021
UCCUGGUACAGCUUGCAUAGUACUUAGUUA,pre-steady-state target cleavage rate,[1]; [3],0.187 ± 0.029
same,pre-steady-state target cleavage rate,[1]; [4],0.00401 ± 0.0032
same,pre-steady-state target cleavage rate,[2],0.00275 ± 0.0022
UCCUGGAUGUGCUUGCAUAGUAGUUUAGUUA,pre-steady-state target cleavage rate,[1]; [3],0.0704 ± 0.017
same,pre-steady-state target cleavage rate,[1]; [4],0.00921 ± 0.0027
same,pre-steady-state target cleavage rate,[2],0.0051 ± 0.0034
UCCUCCUACAGCUUGCAAUGUAUUUAGUUA,pre-steady-state target cleavage rate,[1]; [3],0.101 ± 0.015
same,pre-steady-state target cleavage rate,[1]; [4],0.00693 ± 0.0023
same,pre-steady-state target cleavage rate,[2],0.0107 ± 0.0042
UCCUGGAUGAGCUUGCAUAGUAAUUUAGUUA,pre-steady-state target cleavage rate,[1]; [3],0.0721 ± 0.0082
same,pre-steady-state target cleavage rate,[1]; [4],0.00789 ± 0.0023
same,pre-steady-state target cleavage rate,[2],0.00357 ± 0.0029
UCCUGGAACACCUUGCAUAGUAUUUAGUUA,pre-steady-state target cleavage rate,[1]; [3],0.234 ± 0.026
same,pre-steady-state target cleavage rate,[1]; [4],0.00811 ± 0.0025
same,pre-steady-state target cleavage rate,[2],0.0061 ± 0.0032
UCCUGGAACAGCUAGCAUAGUAUUAAGUUA,pre-steady-state target cleavage rate,[1]; [3],0.192 ± 0.015
same,pre-steady-state target cleavage rate,[1]; [4],0.00356 ± 0.0025
same,pre-steady-state target cleavage rate,[2],0.0146 ± 0.0061
UCCUGGAUGAGCUUGCAUAGUAUGUUAGUUA,pre-steady-state target cleavage rate,[1]; [3],0.157 ± 0.021
same,pre-steady-state target cleavage rate,[1]; [4],0.0093 ± 0.0029
same,pre-steady-state target cleavage rate,[2],0.00879 ± 0.0036
UCCUGGAACUGCUUGCAAAGUAUUUAGUUA,pre-steady-state target cleavage rate,[1]; [3],0.117 ± 0.01
same,pre-steady-state target cleavage rate,[1]; [4],0.00518 ± 0.0021
same,pre-steady-state target cleavage rate,[2],0.0228 ± 0.008
UCCUCCUACUGCUAGCAUAGUAUUUAGUUA,pre-steady-state target cleavage rate,[1]; [3],0.232 ± 0.015
same,pre-steady-state target cleavage rate,[1]; [4],0.006 ± 0.0021
same,pre-steady-state target cleavage rate,[2],0.0131 ± 0.004
UCCUCCUACAGCUUGCAUAAUAUUUAGUUA,pre-steady-state target cleavage rate,[1]; [3],0.292 ± 0.026
same,pre-steady-state target cleavage rate,[1]; [4],0.00352 ± 0.0022
same,pre-steady-state target cleavage rate,[2],0.00664 ± 0.0024
UCCUGCAACAGCUUGCAUAGUAUUUAGUUA,pre-steady-state target cleavage rate,[1]; [3],0.398 ± 0.028
same,pre-steady-state target cleavage rate,[1]; [4],0.0107 ± 0.0034
same,pre-steady-state target cleavage rate,[2],0.0741 ± 0.018
UCCUGGAACAGCUUGGAUAGUAUAUAGUUA,pre-steady-state target cleavage rate,[1]; [3],0.215 ± 0.027
same,pre-steady-state target cleavage rate,[1]; [4],0.00403 ± 0.0027
same,pre-steady-state target cleavage rate,[2],0.00939 ± 0.0043
UCCUGCUACAGCUUGCAUAGUAGUUUAGUUA,pre-steady-state target cleavage rate,[1]; [3],0.239 ± 0.032
same,pre-steady-state target cleavage rate,[1]; [4],0.0034 ± 0.0024
same,pre-steady-state target cleavage rate,[2],0.00695 ± 0.0028
UCCUGGAACAGGUUGCAAAGUAUUUAGUUA,pre-steady-state target cleavage rate,[1]; [3],0.144 ± 0.013
same,pre-steady-state target cleavage rate,[1]; [4],0.00884 ± 0.003
same,pre-steady-state target cleavage rate,[2],0.0118 ± 0.0039
UCCUGGAACAGCUUGCAUUGUAUUUAGUAA,pre-steady-state target cleavage rate,[1]; [3],0.17 ± 0.02
same,pre-steady-state target cleavage rate,[1]; [4],0.00563 ± 0.0025
same,pre-steady-state target cleavage rate,[2],0.00646 ± 0.0024
UCCUGGAACAGCUUGCUUACUAUUUAGUUA,pre-steady-state target cleavage rate,[1]; [3],0.0834 ± 0.011
same,pre-steady-state target cleavage rate,[1]; [4],0.0029 ± 0.0024
same,pre-steady-state target cleavage rate,[2],0.00758 ± 0.0029
UCCUGGUACAGCAUGCAUUGUAUUUAGUUA,pre-steady-state target cleavage rate,[1]; [3],0.167 ± 0.016
same,pre-steady-state target cleavage rate,[1]; [4],0.0119 ± 0.0038
same,pre-steady-state target cleavage rate,[2],0.00628 ± 0.0022
UCCUGGAUGAGCUUAGCAUAGUAUUUAGUUA,pre-steady-state target cleavage rate,[1]; [3],0.217 ± 0.016
same,pre-steady-state target cleavage rate,[1]; [4],0.0041 ± 0.0027
same,pre-steady-state target cleavage rate,[2],0.0344 ± 0.0086
UCCUGGAUGUCCUUGCAUAGUAUUUAUUUA,pre-steady-state target cleavage rate,[1]; [3],0.0674 ± 0.018
same,pre-steady-state target cleavage rate,[1]; [4],0.00292 ± 0.0029
same,pre-steady-state target cleavage rate,[2],0.00464 ± 0.0036
UCCUCCUACAAGCUUGCAUAGUAUUUAGUUA,pre-steady-state target cleavage rate,[1]; [3],0.222 ± 0.016
same,pre-steady-state target cleavage rate,[1]; [4],0.00894 ± 0.0024
same,pre-steady-state target cleavage rate,[2],0.0104 ± 0.0039

# From the supplement of paper PMC10338343
